# Compounds with a hit are over-represented: about 4.8% of the library has one in this group of screens.
# AI-2 QS modul: modulates the Vibrio harveyi AI-2 quorum sensing system; AID 2094; actives 0.4% (n = 300,000); Vibrio harveyi JMH597 AI-2 luminescence/OD600 ratio, 9 h; hits give low values; strain lacks LuxN and CqsS sensors; 0 = neutral-control median; activity change, % at 7.5 µM; in the data active = activity change below about -75%, passing the limit was not always enough;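 also: luminescence divided by OD600 gain over 9 h not by final OD600 alone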
# SUMO Mot1 rescue: inhibitors of SUMOylation pathway: yeast Mot1-301 growth rescue; S. cerevisiae Mot1-301 growth rescue, ATP luminescence, 38.5C; percent above DMSO median, 100 means doubled; AID 2716; actives 1% (n = 320,000); growth rescue, % at 18.8 µM;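 active = every valid replicate shows activation above 250% relative to neutral control wells; inactive = the rest, any valid replicate at or below 250%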;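 also: OY570 slx delta 5 strain wells were the positive control but not used for scaling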
# HIF act: HIF pathway transcriptional activation; actives 0.32% (n = 300,000); U2OS HRE-luciferase reporter, luminescence; normalized: DMSO 0%, desferrioxamine 100%; activation, % at 7.5 µM (by protocol);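 active = mean activation of at least 10% of the iron chelator positive control signal, with at least half of replicates also reaching 10%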
# ALR inh: blocks human ALR sulfhydryl oxidase activity. actives 3.8% (n = 290,000). purified ALR, DTT oxidation, H2O2 HRP-luminol luminescence. AID 485317. P55789. inhibition, % (no concentration beside the values);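 active = mean replicate inhibition above about 79%, with every replicate also reaching it, limit read from the data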
# Target sequence (P55789 whole entry, looked up): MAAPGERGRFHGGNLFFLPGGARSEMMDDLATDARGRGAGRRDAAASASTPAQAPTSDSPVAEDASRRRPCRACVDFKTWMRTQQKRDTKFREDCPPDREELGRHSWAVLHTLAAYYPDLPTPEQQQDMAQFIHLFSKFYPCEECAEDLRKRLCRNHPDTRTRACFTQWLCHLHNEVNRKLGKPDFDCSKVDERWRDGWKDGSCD
# Starred values were filed as active, the others as inactive; ? = inconclusive; / = no result given.
SMILES,AI-2 QS modul,SUMO Mot1 rescue,HIF act,ALR inh
Cc1ccc(N2CCN(CC(O)COc3ccccc3)CC2)cc1 (stereo unspecified),24,6,-1,95*
O=[N+]([O-])c1cc([N+](=O)[O-])c2nonc2c1Nc1ccc(O)cc1,7,-11,-1,99*
CCN(C(=O)Cn1nc(C)c([N+](=O)[O-])c1C)C1CCS(=O)(=O)C1 (stereo unspecified),4,18,1,-2
CSc1ccccc1C(=O)N(CC1CCCO1)c1c(N)n(Cc2ccccc2)c(=O)[nH]c1=O (stereo unspecified),11,-3,0,3
O=C(COC(=O)c1ccc([N+](=O)[O-])s1)Nc1ccccc1,?,-1,0,/
O=C(Nc1nc(-c2ccccn2)cs1)c1ccc(S(=O)(=O)N2CCCCC2)cc1,?,-20,16*,0
CN1CCc2c(sc3c2C(=O)NC(c2ccc(-c4ccc(Cl)cc4)o2)N3)C1 (stereo unspecified),9,-20,0,91*
Cc1ccc2c(c1)sc(-c1ccc(N(C)C)cc1)[n+]2C,7,4,5,43
CC(C)CC[n+]1ccccc1/C=C/c1ccc(N(C)C)cc1,-1,-8,2,99*
COc1ccc(-n2c(-c3ccc(Cl)cc3Cl)n[nH]c2=S)c(OC)c1,20,12,1,63
CCn1c(SCc2ccc(C(=O)Nc3nccs3)cc2)nnc1-c1ccc(NC(C)=O)cc1,6,-6,1,99*
O=C(NCc1cc([N+](=O)[O-])ccc1O)c1cccnc1Sc1ccccc1Cl,40,109,0,7
Nc1nc(SCC(=O)Nc2ccc(Cl)cc2)[nH]c(=O)c1-c1ccccc1,25,-8,0,12
COc1cccc(/C=N/NC(=O)c2ccoc2C)c1O,0,96,25*,20
CN(CC(=O)Nc1ccc(F)c(F)c1F)C(=O)c1nn(Cc2ccccc2)c(=O)c2ccccc12,/,15,/,/
CCn1c(SCC(=O)Nc2ccc(C)cc2)nc2sc3c(c2c1=O)CCN(C)C3,15,5,0,99*
Cc1ccccc1CC(=O)N1CCOCC1,8,-4,0,-13
COc1ccc(NC(=O)CSc2nnnn2-c2ccc(OC)cc2)cc1,14,-11,-1,-4
O=C(NCCCc1ccccc1)c1cc(COc2ccc(F)cc2Cl)on1,-3,10,0,-3
C/C(=N\NC(=O)c1cccc(N/N=C(\C)c2ccccc2)c1)c1ccccc1,/,-24,/,87*
COc1cccc(CNc2ccc(S(=O)(=O)Nc3nccs3)cc2)c1O,-17,96,0,93*
CC(=S)/C=C1\Sc2ccccc2N1C,-1,12,0,83*
Cc1ccccc1NC(=O)CSc1nn2c(=O)c(C)nnc2s1,19,69,0,49
Cc1cccc(N2C(=O)C(O)=C(C(=O)c3cccs3)C2c2cccc(Oc3ccccc3)c2)n1 (stereo unspecified),40,8,3,98*
O=C(CSC1=NCCN1)Nc1cccc([N+](=O)[O-])c1,4,3,4,99*
SMILES,AI-2 QS modul,SUMO Mot1 rescue,HIF act,ALR inh
COc1cc(/C(C)=N/NC(=O)C(O)(c2ccccc2)c2ccccc2)ccc1O,-1,189,0,98*
CCCn1cc(C(CC(=O)O)C(=O)O)c2ccccc21 (stereo unspecified),-1,-12,0,1
O=C(COc1ncnc2ccccc12)NCCC1=CCCCC1,-35,-13,0,-4
Cc1cc(NC(=O)CSc2nc3c(c(=O)n2C)SCC3)no1,11,9,0,4
CC(=O)N1CCN(c2ccc(NCc3ccc(C)s3)cc2)CC1,29,15,0,99*
CCN(CC)C1CC(=O)N(c2cccc(C)c2)C1=O (stereo unspecified),26,285*,0,/
COC(=O)c1csc(S(=O)(=O)N2CCOCC2)c1OC,10,-14,0,-5
CCCCn1c(NC(C)CC)nc2c1c(=O)[nH]c(=O)n2C (stereo unspecified),26,/,-1,92*
COc1ccccc1N/N=C/c1c(CO)cnc(C)c1O,8,5,0,100*
COc1ccc(N2C(=O)CSC23C(=O)N2CCCc4cccc3c42)cc1 (stereo unspecified),7,-16,0,10
CCC1(c2ccccc2)NC(=O)N(CC(=O)Nc2ccc(S(=O)(=O)NC3=NCCCCC3)cc2)C1=O (stereo unspecified),30,9,-1,/
C=C(C)CN=c1scc(C)n1/N=C/c1ccco1,23,-1,0,99*
COc1ccc(NC(=O)CSc2nnc(-c3cnccn3)n2C)cc1OC,7,-2,0,-41
O/N=C1/C2C3CC4C5C3C1C5C1(OCCO1)C42 (stereo unspecified),43,-3,61*,-6

# Assay outcomes (PubChem)
